# This is a sample that favours compounds with a hit; in the whole collection about 3% have one here.
# HEK293 viab: GF-AFC viability counterscreen for inhibitors of alpha-synuclein gene (SNCA) expression | HEK-293-SNCA-luc viability, GF-AFC fluorescence, 24 h | Potency, µM (series often up to 57.1 µM), for inactives: at the highest dose activity change, negative = cytotoxicity, most hits filed as cytotoxic | actives 0.12% (n = 150,000);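 note: potency is the fitted concentration of half-maximal effect; 0% = DMSO-treated cells and -100% = medium-only wells without cells; nearly all actives have a fitted effect of over 30% in size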
#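 HEK-293-SNCA-luc cells (1500/well) plated 24 h, then exposed 24 h to a dilution series; GF-AFC added 30 min at 37C, fluorescence 405/540 nm; normalised to medium-only and DMSO wells, Hill fit.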
# KDM5B inhibitor: Primary screen for KDM5B Histone Demethylases FDH-coupled qHTS | Potency, µM (top dose mostly 57.7 µM), most hits filed as inhibitors | KDM5B demethylase, FDH-coupled NADH fluorescence (FDH is formaldehyde dehydrogenase) | Lysine-specific demethylase 5B (Homo sapiens), Q9UGL1 | actives 2.6% (n = 220,000); note: potency is the fitted concentration of half-maximal effect; 0% is about no effect; nearly all actives have a fitted effect of over 70% in size
#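 qHTS format, multiple compound concentrations. Buffer 50 mM HEPES pH 7.5/0.01% Tween-20; 200 nM KDM5BΔAP final; 10 min compound preincubation; substrate-mix levels 12.5 µM peptide, 25 µM α-KG, 0.25 mM NAD⁺; 30 min RT; ΔRFU.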
# SNCA expr inh: Primary qHTS assay for inhibitors of alpha-synuclein gene (SNCA) expression. HEK-293 SNCA-luciferase knock-in, luminescence, 24 h. Potency, µM (top dose mostly 57.2 µM), without a hit: top-dose activity change, negative = inhibition, most hits filed as inhibitors. actives 0.17% (n = 140,000);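 note: potency is the fitted concentration of half-maximal effect; plate controls were DMSO cells for no effect and cell-free wells for full effect; nearly all actives have a fitted effect of over 45% in size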
# IP6K1 inhibitor: Primary qHTS assay for small molecule inhibitors of Inositol hexaphosphate kinase 1 (IP6K1); Inositol hexakisphosphate kinase 1 (Homo sapiens), Q92551; IP6K1 kinase, ADP-Glo luminescence, 2 h; hits give low values; activity change, % (series mostly up to about 58 µM); actives 0.81% (n = 140,000); AID 1645851, 2021; in the data active = activity change below about -25%; note: % is set by controls: 0 for no effect and ±100 for the full control effect
# Target sequence (Q92551 whole entry, looked up): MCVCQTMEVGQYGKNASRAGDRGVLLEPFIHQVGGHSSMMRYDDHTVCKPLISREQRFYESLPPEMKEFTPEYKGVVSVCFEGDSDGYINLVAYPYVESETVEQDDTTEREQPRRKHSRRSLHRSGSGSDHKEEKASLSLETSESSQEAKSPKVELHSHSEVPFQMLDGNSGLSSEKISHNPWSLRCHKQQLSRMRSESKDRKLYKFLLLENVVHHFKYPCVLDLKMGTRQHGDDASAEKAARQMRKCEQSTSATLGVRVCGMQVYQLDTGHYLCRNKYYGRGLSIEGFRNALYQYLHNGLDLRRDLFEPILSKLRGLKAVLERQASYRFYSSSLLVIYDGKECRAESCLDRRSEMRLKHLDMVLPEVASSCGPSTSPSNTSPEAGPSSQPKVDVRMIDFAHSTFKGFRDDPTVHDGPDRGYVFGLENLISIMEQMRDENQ
#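 ADP-Glo luminescence measures ADP made by human IP6K1 during a 2 h RT reaction with ATP/IP6 (mix at 1.3 mM/130 uM); top library doses 57.5 and 19.1 uM final.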
# Numbers without * were called inactive; i = inactive; ? = inconclusive; / = not tested or not shown; [ ] = remark or other dose. Unless noted, calls come from the whole dose curve; as a rule, active = well fitted curve in the direction sought with a large enough effect; inconclusive = small, poorly fitted or top-dose-only effect, or another doubt; inactive = no such curve, though single readings can be large; an effect the other way counts as inactive or inconclusive.
SMILES,HEK293 viab,KDM5B inhibitor,SNCA expr inh,IP6K1 inhibitor
Cc1ccc(C(=O)N2CCC3(CC2)CCN(CCc2ccccc2)c2ccccc2O3)cc1,-16%,?,6%,7
Cc1cccc(NC(=O)N2CC(Oc3ccc(-c4nc(-c5ccccc5)no4)cc3)C2)c1,-11%,13µM*,14%,-4
COc1cccc(-c2cn3cc(C(=O)NCc4ccc(F)cc4)nc3s2)c1,-26%,/,-12%,-1
CCC(CC)C(=O)NC[C@@H]1C=C(C)[C@H](Cc2nc3c(C)cccc3[nH]2)C[C@H]1C(C)C,14µM*,i,?,16
COc1ccc(-c2ccc3nnc(CNC(=O)c4cccc(OC)c4)n3n2)cc1,-1%,28µM*,-14%,14
CN(C)C(=O)C1CCCN(Cc2cccc(-c3cccs3)c2)C1 (stereo unspecified),2%[87.6 µM],/,72%[87.6 µM],-11
CN1C(=O)CO[C@H]2CN(c3ccc(C#N)cn3)C[C@H]21,1%[87.6 µM],35µM*,?,4
O=C(Cc1cccc(F)c1)NCc1nnc2c(-c3nc(C4CC4)no3)cccn12,-5%,32µM*,21%,13
C=CCOc1c(OC)ccc2c1CN(CC1CC1)C(=O)CCN2CC(O)COCc1ccco1 (stereo unspecified),/,/,/,-7
O=C(N[C@H]1C[C@H]2C(=O)NC[C@@H](CCC(=O)N3CCN(c4ccccn4)CC3)N2C1)c1ccccc1,8%,25µM*,7%,0
c1cnc(N2CC[C@H](c3nnc(-c4ccncc4)o3)C2)nc1,-9%[87.6 µM],32µM*,13%[87.6 µM],7
COc1ccc(C(=O)N2CCC3(C2)C(=O)N(CCc2ccccc2)c2ccccc23)cc1 (stereo unspecified),?,i,-11%,-1
COc1ccc(-c2nc(C)c(C)cc2C#N)c2cccnc12,1%,32µM*,6%,34
CCOc1ccc(-c2cc3c(=O)n(CCNC(=O)c4ccc(OC)cc4)ccn3n2)cc1,-3%,?,55%,2
O=C(CC1C(=O)NCCN1Cc1ccc(-c2ccccc2)cc1)NC(CO)CO (stereo unspecified),1%,20µM*,-7%,21
CCCN1CCN(C(=O)C2CCc3ncc(-c4ccsc4)n3C2)CC1 (stereo unspecified),3%,?,-19%,8
COc1ccc(OCC(O)CN2CCC(=O)N(CC3CC3)Cc3cc(F)ccc32)cc1 (stereo unspecified),/,/,/,-12
CN1CCC(N2CC[C@H](c3nc4ccc(C#N)cc4[nH]3)C2)CC1,-1%[87.6 µM],35µM*,-19%[87.6 µM],-11
COc1ccccc1CNC(=O)CCc1c(C)c2cc3c(C)c(C)oc3cc2oc1=O,-5%,i,-3%,-21
COCCn1ccc2c(C3=CCOCC3)nc(-c3cccc4cn[nH]c34)cc21,-23%[87.6 µM],35µM*,6%[87.6 µM],1
C=CC(=O)Nc1cccc(Nc2nc(Nc3ccc(NC4CN(CCF)C4)cc3OC)ncc2C(F)(F)F)c1,4.7µM*,/,/,-6
COc1ccccc1-c1cc(C(=O)NCc2ccccc2F)nn2cnnc12,-6%,/,12%,2
O=C(NCCc1ccc(Cl)cc1)c1ccc2nnc(-c3cc[nH]c3)n2c1,-6%,/,-1%,-2
Cc1nc(CC2CCN(C(=O)c3cc4c(s3)CCC(C)C4)CC2)no1 (stereo unspecified),4%,i,69%,2
CC1(COc2cccnc2)COc2ccc(C(=O)NCc3ccc4c(c3)OCO4)cc2N1 (stereo unspecified),5%[87.6 µM],16µM*,-20%[87.6 µM],-6
SMILES,HEK293 viab,KDM5B inhibitor,SNCA expr inh,IP6K1 inhibitor
CNc1ccc(C(=O)N2CCC(CCn3cccn3)CC2)cn1,-7%,22µM*,-10%,-7
Cc1ccc(-c2cc3c(=O)n(CCNC(=O)c4ccc(N(C)C)cc4)ccn3n2)cc1C,1%,28µM*,52%,-10
O=C(C1CCCCN1Cc1ccc(-c2cccs2)cc1)N1CCC(Cc2ccccc2)CC1 (stereo unspecified),3%[12.5 µM],/,-20%,-12
COc1ccc(-c2ccnc(N[C@H]3CO[C@H]4[C@@H]3OC[C@H]4OC(=O)Nc3cccc(OC)c3)n2)cc1,-2%,?,?,-5
CCc1noc(-c2ccn3c(CNC(=O)c4cc(F)ccc4F)nnc3c2)n1,-6%,i,6%,-6
Cc1ccnn1CCC(=O)Nc1nn(C)c2cccc(N3CCOCC3)c12,-4%,28µM*,-32%,13
CCC1=C(C(=O)OC)C(c2cccc(C)c2)N2C(CC(=O)N3CCCCC3C)=CSC2=N1 (stereo unspecified),-12%,?,1%,12
CN1CC2(CCCN(Cc3cc4ccccc4n(C)c3=O)C2)OC1=O (stereo unspecified),-3%,22µM*,-23%,5
CN(C)c1cccc(C(=O)NC2CCN(c3cc(-c4ccccc4)[nH]n3)CC2)c1,-13%,20µM*,79%,15
COc1ccccc1-c1nnc([C@H]2CCN(Cc3ccccc3O)C2)o1,-1%[87.6 µM],?,-1%[87.6 µM],15
CC(=O)N1CCC(Cc2ccc(CN(C(=O)c3cccs3)C3CC3)cc2)CC1,-7%,/,-12%,1
COc1cc(CNC(=O)c2cc(-c3ccc(F)cc3)cc3ncn(C)c23)ccn1,-11%[87.6 µM],32µM*,24%[87.6 µM],7
O=C(NC1CCN(c2ccnc3ccnn23)CC1)c1cccc(Cl)c1,-12%[87.6 µM],/,?,24
CCc1ncc2c(N3CC4CCC(C3)N4CC(F)(F)F)nc3ccccc3n12,5%,71µM*,0%,34
O=C(Cc1ccc(F)cc1)NCc1nnc2c(-c3nc(C4CC4)no3)cccn12,-8%,32µM*,?,8
CC(CCc1ccccc1)NC(=O)Cn1ccn2nc3c(c2c1=O)CCCC3 (stereo unspecified),-1%,20µM*,4%,-4
Cc1nn(-c2ccccc2)c2c1C(C(C)C)N(C1CCN(C(=O)c3ccc(C(F)(F)F)cc3)C1)C2=O (stereo unspecified),/,/,/,-1
Cc1nc(N2CCCCC2)ncc1C(=O)N[C@H]1[C@H]2CCO[C@H]2[C@@H]1N(C)C,10%,22µM*,-28%,12
Cc1noc(-c2ccc3c(c2)OCO3)c1C(=O)NCc1ccccc1,13%,28µM*,9%,2
COCC1(CNC(=O)c2nc3ccccc3[nH]2)C[C@@H](O)[C@@H](O)C1 (stereo partly specified),2%[87.6 µM],35µM*,-29%[87.6 µM],13
CC1=C[C@@H](CNS(=O)(=O)c2ccc(Cl)cc2)[C@H](C(C)C)C[C@H]1CC(=O)N1CCOCC1,?,?,?,3
COc1ccccc1C(=O)NC1CCN(Cc2ccc(-c3cc(F)ccc3OC)cc2)C1 (stereo unspecified),/,/,/,4
COc1ccccc1CNC(=O)CCC[C@H]1NC[C@@H]2C[C@H]1CN(Cc1ccccc1)C2,-13%,4.5µM*,8%,-15
COc1ccc(-c2ccc3nnc(CNC(=O)c4cccc(NC(C)=O)c4)n3n2)cc1,6%,28µM*,-9%,16
O=C(Cc1ccc(F)cc1)N1CCC2(CC1)CC(c1cccc(C(F)(F)F)c1)=NO2,/,/,/,7
COc1ccccc1Nc1ccnc(N2CCC(C(=O)NCc3cccc(C(F)(F)F)c3)CC2)n1,?,/,?,26
CCOC(=O)[C@H]1C[C@]2(CCCCN(CCOC)C2=O)N(C(=O)Cc2ccc(F)cc2)[C@H]1c1ccccc1,/,/,/,11
CC(=O)N1CCC(c2nnc3n2CCNC3)CC1,-1%[87.6 µM],112µM*,-24%[87.6 µM],20

# Screening results from PubChem.
